Screening results: PubChem BioAssay, National Center for Advancing Translational Sciences (NCATS)
A selection: hits, their analogues and other compounds. The true share with any hit is near 19%.
HT1080-NT tox – kills 2HG-producing HT-1080-NT fibrosarcoma cells; HT-1080-NT fibrosarcoma viability, CellTiter-Glo ATP luminescence, 48 h; Potency, µM (doses to about 46.1 µM), for the others: at the highest dose activity, negative = less viability, hits mostly cytotoxic; 1.6% of 360,000 active; AID 686970;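 further: NT is the 2HG producing partner of a matched IDH1 knockdown line; potency means the concentration at half of the fitted maximal effect; 0% = DMSO-treated cells and -100% = media-only wells without cells; nearly all actives have a fitted effect of over 55% in size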
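Viability by CellTiter-Glo luminescence after 48 h compound exposure at 37C of HT-1080-NT cells (750/well, RPMI, 5% FBS). % activity scaled between DMSO wells and medium-only wells, then curve-fitted and categorized by curve class.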
DT40 TDP1 no CPT – qHTS for Inhibitors of human tyrosyl-DNA phosphodiesterase 1 (TDP1): qHTS in cells in absence of CPT | Potency, µM (series often up to 46.2 µM), for the others: at the top dose activity change, negative = growth inhibition, usual class: inhibitors | 15% of 420,000 active | DT40 Tdp1-/- hTDP1 cells, no CPT, ATP luminescence, 48 h; further: potency means the concentration at half of the fitted maximal effect; nearly all actives have a fitted effect of over 55% in size
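Cells were dispensed at 400 per well, compounds added by pin tool, plates incubated ≥48 hr at 37 °C, then CellTiter-Glo added for 30 min at room temperature before luminescence reading. Line: DT40 Tdp1-/- complemented with hTDP1; camptothecin omitted.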
IL-1B inflam inh – blocks inflammasome-driven IL-1 beta release; 4.7% of 360,000 active; THP-1 LPS/ATP IL-1B secretion, AlphaLISA, 16 h; active compounds read low; activity change, % at 57.5 µM; in the data active means activity change below about -50%; inconclusive means mostly about -30% to -49%
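THP-1 cells pretreated 1 hr with compounds (up to 57.5 uM final), then stimulated with LPS (250 ng/mL final) plus ATP (1.25 mM final); secreted IL-1B measured by AlphaLISA after 16 hr, decreased signal indicating inhibition.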
HT1080 IDH1KD tx – HT-1080 IDH1 knockdown cell toxicity (counter line); Potency, µM (series often up to 46.1 µM), without a hit: top-dose activity, negative = toxicity, actives largely listed as cytotoxic; HT-1080 IDH1 knockdown viability, ATP luminescence, 48 h; 2% of 360,000 active; AID 686971;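 further: potency means the concentration at half of the fitted maximal effect; 0% = DMSO wells and -100% = cell-free medium wells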
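Knockdown cells (IDH1KD HT-1080) received compounds 2 h after plating at 750 cells/well and were kept 48 h at 37 °C in 5% FBS RPMI. A CellTiter-Glo luminescence read gave % activity for curve fitting.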
DT40 TDP1 CPT – growth inhibition of DT40 Tdp1-/-;hTDP1 cells with camptothecin (screen for TDP1 inhibitors). chicken DT40 Tdp1-/-;hTDP1 cells + 20 nM CPT, ATP luminescence, 48 h. Potency, µM (top dose mostly 46.2 µM), for inactives: top-dose activity change, negative = growth inhibition, usual class: inhibitors. 12% of 420,000 active; further: potency means the concentration at half of the fitted maximal effect; nearly all actives have a fitted effect of over 55% in size
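Cell growth measured by CellTiter-Glo luminescence after a minimum 48 h, 37 C compound exposure with 20 nM CPT in Tdp1-knockout DT40 cells stably expressing hTDP1, seeded 400/well; qHTS titration format.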
* hit, by the source's call; ? = inconclusive; . = no result shown. Unless noted, the call rests on the fitted dose curve; in most records, active means well fitted curve in the direction sought with a large enough effect; inconclusive means small, poorly fitted or top-dose-only effect, or another doubt; inactive means no such curve, though single readings can be large; an effect the other way counts as inactive or inconclusive. Unless noted, on the % scale 0 is the no-effect control and ±100 the full control effect.

SMILES	HT1080-NT tox	DT40 TDP1 no CPT	IL-1B inflam inh	HT1080 IDH1KD tx	DT40 TDP1 CPT
COC(=O)c1c(C)oc(C)c1S(=O)(=O)N(Cc1ccccc1)C(C)C	-6%	16µM*	2	-11%	13µM*
CCn1c(/C=C2\C(=O)N(C)c3ccccc32)nc2ccccc2c1=O	-3%	?	1	-2%	?
Cc1ccc(CN(C)C(=O)CCNS(=O)(=O)c2ccccc2)o1	11%	0%	6	4%	10%
O=C(Nc1ccccc1Cl)C1CCN(Cc2cnn(-c3ccccc3)c2-n2cccc2)CC1	-25%	23µM*	-22	?	16µM*
COc1ccc2[nH]c3c(c2c1)CCN1C(=O)N([C@@H](C)C(=O)NCCc2ccc(F)cc2)C(=O)[C@]31C	-4%	7.3µM*	-23	-1%	23µM*
COc1ccc(CC2(c3ccccc3)NC(=O)NC2=O)cc1 (configuration not stated)	-22%	?	59	-29%	?
CC1C(=O)N(Cc2cn(CCC3OCCO3)nn2)CCS(=O)(=O)N1Cc1ccc(-c2cccc(CO)c2)cc1 (configuration not stated)	4%	-5%	1	2%	6%
CCC1CCc2sc(C(=O)NC3CCN(Cc4ccccc4)CC3)cc2C1 (configuration not stated)	-10%	13µM*	-74*	-28%	21µM*
O=[N+]([O-])c1ccc(N/N=C2/CCCCC2c2ccccn2)cc1 (configuration not stated)	14%	-25%	-14	0.92µM*	-27%
CCC(C)Oc1cc(-c2ccnc(Nc3cccc(Cl)c3)n2)ccn1 (configuration not stated)	-26%	?	-86*	?	?
CCOC(=O)c1[nH]c2ccccc2c1NC(=O)c1ccc(S(=O)(=O)N(C)C)cc1	-1%	-24%	0	4%	-7%
C[C@H](NC(=O)[C@@H]1CCCN1C(=O)[C@@H]1CCCN1C(=O)c1cccs1)c1ccccc1	14%	-14%	33	11%	-8%
O=C(C#Cc1ccccc1)c1ccccc1	?	0.58µM*	-108*	18µM*	0.73µM*
O=C1NC[C@@H](CCCCN2C[C@H](Cc3ccc(O)cc3)N(CCC3CCCCC3)C(=O)C2=O)N(CCc2ccc(O)cc2)C1=O	18%	2%	-8	18%	12%
Cc1ccc2c(c1)c1c(n2CC(O)CNC(C)(C)C)CCCC1 (configuration not stated)	-15%	?	?	-23%	?
N#Cc1ccc(/C=N/NC(=O)c2cccc(S(=O)(=O)N3CCOCC3)c2)cc1	1%	-9%	21	-14%	18%
CCN(CC)C(=O)CSc1nnc(-c2cc(-c3ccc(Cl)cc3)nc3ccccc23)o1	18%	?	3	2%	-68%
COc1ccccc1P(=O)(c1ccccc1)c1ccccc1	9%	-7%	7	7%	-21%
C[N+]1(C)[C@@H]2CC(OC(=O)C(O)(c3cccs3)c3cccs3)C[C@H]1[C@@H]1O[C@@H]12 (some centres not stated)	.	-14%	.	.	10%
O=C(O)c1ccccc1C=NNc1ccccn1	8%	0%	-2	10%	0%
CC(C)N1CC(C(=O)Nc2ccc(Cl)c([N+](=O)[O-])c2)CC1=O (configuration not stated)	-2%	-10%	-1	3%	2%
COc1cc(OC)c(NS(=O)(=O)c2ccc(Cl)c(C(=O)OC(C)C(=O)N3CCCC3)c2)cc1Cl (configuration not stated)	-3%	21µM*	-2	?	18µM*
CCOC(=O)c1c(C)[nH]c(C)c1C(=O)CN1C(=O)NC(CC(C)C)C1=O (configuration not stated)	5%	?	9	4%	10µM*
Cc1ccc2c(c1)c1c(n2CC(O)Cn2c(C)nc3ccccc32)CCCC1 (configuration not stated)	?	?	-11	?	23µM*
CSS(=O)(=O)c1cccc2cccnc12	-12%	5.8µM*	-8	-4%	5.8µM*
SMILES	HT1080-NT tox	DT40 TDP1 no CPT	IL-1B inflam inh	HT1080 IDH1KD tx	DT40 TDP1 CPT
Cn1nc(-c2ccccc2)c(C(O)c2ccccc2C(F)(F)F)c1Cl (configuration not stated)	9%	-23%	9	11%	-25%
Cc1ccc(/C=C(\NC(=O)c2ccccc2)C(=O)NCCc2ccccn2)o1	2%	-27%	-6	9%	-20%
Cc1cccc(N2CCN(S(=O)(=O)c3cccc4nonc34)CC2C)c1 (configuration not stated)	9%	-9%	-18	-2%	-14%
Cc1ccc(Nc2nc3ccccc3o2)cc1F	-26%	10µM*	35	-21%	8.2µM*
CCOC(=O)CSc1cccc2cccnc12	-27%	5.8µM*	-3	?	5.8µM*
COc1cccc(/C=C2/CN(C)CC3=C2OC(N)=C(C#N)C3c2cccc(OC)c2)c1 (configuration not stated)	?	16µM*	?	?	18µM*
c1ccc(-c2csc(Nc3nc(N4CCOCC4)nc(N4CCOCC4)n3)n2)cc1	0%	10µM*	?	-7%	?
O=C(c1ccccc1F)N1CCN(c2cccc(C(F)(F)F)c2)CC1	-2%	16µM*	-23	1%	?
CCCCn1c(SCc2cccc([N+](=O)[O-])c2)nc2ccsc2c1=O	0%	23µM*	-20	2%	?
CCCN1CCN(c2ncnc3sc(C(=O)Nc4ccc(OC(F)(F)F)cc4)c(C)c23)CC1	.	21µM*	.	.	?
CCOc1ccc(NC(=O)CCc2c(C)nc3nc(-c4cc(OC)cc(OC)c4)nn3c2C)cc1	.	?	.	.	-17%
CCOC(=O)c1ccc(N2C(=O)c3n[nH]c(C)c3C2c2ccccn2)cc1 (configuration not stated)	-4%	-29%	-6	-3%	-25%
COc1cccc(C(=O)Nc2cccc(C(=O)OCc3cc(=O)n4c5c(sc4n3)CCCC5)c2)c1	.	18µM*	.	.	?
CC(C)c1ccc(CC(=O)N2CCC2(C)C(=O)Nc2cnc3ccccc3c2)cc1 (configuration not stated)	?	?	-20	?	16µM*
Cc1ccc(CSCc2nc3ccccc3[nH]2)cc1	-1%	21µM*	-98*	?	29µM*
CCOc1ccccc1N1CCN(C(=O)CSc2ccc3c(c2)OCCO3)CC1	-1%	?	-12	12%	-16%
COC(=O)[C@@H](Cc1c[nH]c2ccccc12)NCc1ccc(B(O)O)cc1	-11%	-15%	1	-1%	-11%
CCCN(CCC)S(=O)(=O)c1ccc(C(=O)Nc2nnc(CSC)o2)cc1	?	?	86	?	?
CCCCN(C)CCCNC(=O)Cn1cc2c(n1)-c1c(oc(C(=O)N3CCCC3)c1C)CC2	8%	?	10	-1%	?
